Potency estimated from few doses data for three compounds are collected here from PMC11062922 (Nature Chemical Biology, 2023).

The test system of assay [1] is CDK16. More on the design: species or system human, MV4-11 + K-562 + COLO205 + SK-N-BE2 + OVCAR-8. The note with it: read-out: apparent Kd, compound concentrations: 100 nM and 1000 nM (sheet 'Samples'), n = 1.
Assay [2] has as its system CDK2. More on the design: species or system human, MV4-11 + K-562 + COLO205 + SK-N-BE2 + OVCAR-8. Particulars: read-out: apparent Kd; compound concentrations: 100 nM and 1000 nM (sheet 'Samples'), CATDS: 3.2251458753321499E-2; n = 1.
Assay [3] concerns CDK4. More on the design: species or system human, MV4-11 + K-562 + COLO205 + SK-N-BE2 + OVCAR-8. Particulars: read-out: apparent Kd; compound concentrations: 100 nM and 1000 nM (sheet 'Samples'), CATDS: 3.5176707262462401E-2; n = 1.
The subject of assay [4] is CDK9. Set-up: species or system human, MV4-11 + K-562 + COLO205 + SK-N-BE2 + OVCAR-8. Particulars: read-out: apparent Kd; compound concentrations: 100 nM and 1000 nM (sheet 'Samples'), CATDS: 6.6122234274616706E-2; n = 1.
For assay [5], the system named is CDKL5. Set-up: species or system human, MV4-11 + K-562 + COLO205 + SK-N-BE2 + OVCAR-8. The note with it: read-out: apparent Kd; compound concentrations: 100 nM and 1000 nM (sheet 'Samples'), CATDS: 0.306088725314409; n = 1.
In assay [6] the test system is CLK1. Set-up: species or system human, MV4-11 + K-562 + COLO205 + SK-N-BE2 + OVCAR-8. Particulars: read-out: apparent Kd, compound concentrations: 100 nM and 1000 nM (sheet 'Samples'), n = 1.
Assay [7] relates to CLK4. Set-up: species or system human, MV4-11 + K-562 + COLO205 + SK-N-BE2 + OVCAR-8. Particulars: read-out: apparent Kd, compound concentrations: 100 nM and 1000 nM (sheet 'Samples'), n = 1.
Assay [8] concerns CSNK1D. Set-up: species or system human, MV4-11 + K-562 + COLO205 + SK-N-BE2 + OVCAR-8. Particulars: read-out: apparent Kd, compound concentrations: 100 nM and 1000 nM (sheet 'Samples'), n = 1.
In assay [9] the test system is CSNK1E. More on the design: species or system human, MV4-11 + K-562 + COLO205 + SK-N-BE2 + OVCAR-8. The note with it: read-out: apparent Kd, compound concentrations: 100 nM and 1000 nM (sheet 'Samples'), n = 1.
For assay [10], the system named is DYRK1A. More on the design: species or system human, MV4-11 + K-562 + COLO205 + SK-N-BE2 + OVCAR-8. Particulars: read-out: apparent Kd, compound concentrations: 100 nM and 1000 nM (sheet 'Samples'), n = 1.
For assay [11], the system named is FLT3. Set-up: species or system human, MV4-11 + K-562 + COLO205 + SK-N-BE2 + OVCAR-8. Particulars: read-out: apparent Kd, compound concentrations: 100 nM and 1000 nM (sheet 'Samples'), n = 1.
For assay [12], the system named is GSK3A. More on the design: species or system human, MV4-11 + K-562 + COLO205 + SK-N-BE2 + OVCAR-8. Particulars: read-out: apparent Kd, compound concentrations: 100 nM and 1000 nM (sheet 'Samples'), n = 1.
Assay [13] relates to GSK3B. More on the design: species or system human, MV4-11 + K-562 + COLO205 + SK-N-BE2 + OVCAR-8. Particulars: read-out: apparent Kd, compound concentrations: 100 nM and 1000 nM (sheet 'Samples'), n = 1.
Assay [14] deals with ICK. Set-up: species or system human, MV4-11 + K-562 + COLO205 + SK-N-BE2 + OVCAR-8. The note with it: read-out: apparent Kd, compound concentrations: 100 nM and 1000 nM (sheet 'Samples'), n = 1.
Assay [15] has as its system NEK9. More on the design: species or system human, MV4-11 + K-562 + COLO205 + SK-N-BE2 + OVCAR-8. The note with it: read-out: apparent Kd; compound concentrations: 100 nM and 1000 nM (sheet 'Samples'), CATDS: 3.4709334986352897E-2; n = 1.
Assay [16] concerns NNT. Set-up: species or system human, MV4-11 + K-562 + COLO205 + SK-N-BE2 + OVCAR-8. The note with it: read-out: apparent Kd; compound concentrations: 100 nM and 1000 nM (sheet 'Samples'), CATDS: 3.3051747730414797E-2; n = 1.
Assay [17] concerns NUAK1. Set-up: species or system human, MV4-11 + K-562 + COLO205 + SK-N-BE2 + OVCAR-8. The note with it: read-out: apparent Kd; compound concentrations: 100 nM and 1000 nM (sheet 'Samples'), CATDS: 4.2227707983222298E-2; n = 1.
Assay [18] has as its target Q6ZSR9 (human, UniProt Q6ZSR9). Set-up: species or system MV4-11 + K-562 + COLO205 + SK-N-BE2 + OVCAR-8. Particulars: read-out: apparent Kd; compound concentrations: 100 nM and 1000 nM (sheet 'Samples'), CATDS: 7.3176607259513596E-2; n = 1.
The test system of assay [19] is RIOK2. More on the design: species or system human, MV4-11 + K-562 + COLO205 + SK-N-BE2 + OVCAR-8. The note with it: read-out: apparent Kd, compound concentrations: 100 nM and 1000 nM (sheet 'Samples'), n = 1.
For assay [20], the system named is TGFBR2. Set-up: species or system human, MV4-11 + K-562 + COLO205 + SK-N-BE2 + OVCAR-8. The note with it: read-out: apparent Kd; compound concentrations: 100 nM and 1000 nM (sheet 'Samples'), CATDS: 8.2747157817186001E-2; n = 1.
Assay [21] deals with CDC42. More on the design: species or system human, MV4-11 + K-562 + COLO205 + SK-N-BE2 + OVCAR-8. The note with it: read-out: apparent Kd; compound concentrations: 100 nM and 1000 nM (sheet 'Samples'), CATDS: 0.112066673449154; n = 1.
Assay [22] has as its system CSNK1A1. More on the design: species or system human, MV4-11 + K-562 + COLO205 + SK-N-BE2 + OVCAR-8. Particulars: read-out: apparent Kd; compound concentrations: 100 nM and 1000 nM (sheet 'Samples'), CATDS: 0.11767767323313399; n = 1.
The test system of assay [23] is GAK. Set-up: species or system human, MV4-11 + K-562 + COLO205 + SK-N-BE2 + OVCAR-8. The note with it: read-out: apparent Kd; compound concentrations: 100 nM and 1000 nM (sheet 'Samples'), CATDS: 0.12375475758879401; n = 1.
The subject of assay [24] is CDK17. More on the design: species or system human, MV4-11 + K-562 + COLO205 + SK-N-BE2 + OVCAR-8. The note with it: read-out: apparent Kd; compound concentrations: 100 nM and 1000 nM (sheet 'Samples'), CATDS: 6.9472696820348595E-2; n = 1.
The test system of assay [25] is PRKCA. Set-up: species or system human, MV4-11 + K-562 + COLO205 + SK-N-BE2 + OVCAR-8. The note with it: read-out: apparent Kd; compound concentrations: 100 nM and 1000 nM (sheet 'Samples'), CATDS: 6.1825082982023397E-2; n = 1.
Assay [26] relates to PRKCB. Set-up: species or system human, MV4-11 + K-562 + COLO205 + SK-N-BE2 + OVCAR-8. The note with it: read-out: apparent Kd; compound concentrations: 100 nM and 1000 nM (sheet 'Samples'), CATDS: 5.6210904808559101E-2; n = 1.
Assay [27] deals with PRKCD. Set-up: species or system human, MV4-11 + K-562 + COLO205 + SK-N-BE2 + OVCAR-8. The note with it: read-out: apparent Kd; compound concentrations: 100 nM and 1000 nM (sheet 'Samples'), CATDS: 6.6135854236704303E-2; n = 1.
The subject of assay [28] is SLK. More on the design: species or system human, MV4-11 + K-562 + COLO205 + SK-N-BE2 + OVCAR-8. Particulars: read-out: apparent Kd; compound concentrations: 100 nM and 1000 nM (sheet 'Samples'), CATDS: 5.3656939950023998E-2; n = 1.

Read-outs that look alike come from different tables or passages of the source.

Sequence of Q6ZSR9 (Q6ZSR9 whole entry, looked up): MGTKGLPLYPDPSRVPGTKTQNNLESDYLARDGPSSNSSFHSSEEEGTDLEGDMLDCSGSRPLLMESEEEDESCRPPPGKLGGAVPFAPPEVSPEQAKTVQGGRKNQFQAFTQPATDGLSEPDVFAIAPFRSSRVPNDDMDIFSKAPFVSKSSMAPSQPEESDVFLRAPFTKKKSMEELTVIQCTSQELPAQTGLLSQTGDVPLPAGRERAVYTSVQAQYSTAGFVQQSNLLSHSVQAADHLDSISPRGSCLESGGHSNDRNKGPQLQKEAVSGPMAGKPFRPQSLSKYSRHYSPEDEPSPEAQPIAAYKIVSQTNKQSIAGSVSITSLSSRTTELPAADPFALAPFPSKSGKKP

On to `COc1cccc(Nc2nccc(-c3cnn4ncccc34)n2)c1` [GW810576X], for which the potency estimated from few doses in assay [1] (CATDS: 3.1157097879833801E-2) was 2230 nM; in assay [2], 1800 nM; in [3], 1130 nM; in [4], 119 nM; in assay [5], 8.45 nM; in assay [6] (CATDS: 0.131869322388253), 29.2 nM. Moreover, the potency estimated from few doses was 90.9 nM in assay [7] (CATDS: 7.3732839889054297E-2); 1030 nM in assay [8] (CATDS: 3.5838047250471398E-2); 2230 nM in [9] (CATDS: 3.1149336029707601E-2); 529 nM in assay [10] (CATDS: 4.1731549571109597E-2); 103 nM in assay [11] (CATDS: 6.99540125282513E-2); 45 nM in assay [12] (CATDS: 0.103253823443788). The potency estimated from few doses was 50.3 nM in assay [13] (CATDS: 9.7411606637186801E-2); 67.5 nM in assay [14] (CATDS: 8.4231126757800603E-2); 1210 nM in assay [15]; 1570 nM in assay [16]; 505 nM in assay [17]; 92.6 nM in assay [18]. Also, the potency estimated from few doses in assay [19] (CATDS: 3.29501520790835E-2) is 1590 nM; in [20], 70.2 nM.
Turning to `CCc1nn2ncccc2c1-c1ccnc(NC2CC2)n1` [GW683768X], the potency estimated from few doses in assay [21] was 1390 nM; in [22], 1200 nM; in assay [8] (CATDS: 0.430543569866988), 95.2 nM; in assay [9] (CATDS: 0.24847771886196199), 230 nM; in [11] (CATDS: 0.12792168712312599), 948 nM; in [23] it was 1040 nM. In assay [19] (CATDS: 0.107134967231821), the potency estimated from few doses was 1610 nM.
For `Cl.Cn1cc(C2=C(c3cccc(NCC(O)CO)c3)C(=O)NC2=O)c2cc(Cl)ccc21` (stereo not drawn) [RO3303724-001], the potency estimated from few doses in assay [1] (CATDS: 8.3420011221061796E-2) was 435 nM; in [24] it was 789 nM; in assay [6] (CATDS: 0.14144162064954499) it was 89.4 nM; in assay [7] (CATDS: 0.121885472090614), 140 nM; in [10] (CATDS: 6.0885213450921502E-2), 1290 nM; in assay [12] (CATDS: 0.52335848110550598) it was 1.59 nM. Besides, the potency estimated from few doses in assay [13] (CATDS: 0.436012050591219) is 2.26 nM; in [14] (CATDS: 7.1463639855973302E-2), 716 nM; in [25] it was 1210 nM; in [26] it was 1830 nM; in assay [27], 939 nM; in assay [28], 2310 nM.
